Laboratory results as given in the supplement of paper PMC10849652.
The full data set covers some 7,900 targets. This sample favours those with a hit. About 0.6% of all pairs of compound and target were hits. A number with no mark means an inactive call.

Assays:
Experiment in all cases: log2 fold change, soluble protein after heating vs DMSO (PISA); higher = thermal stabilisation; K562 cells, 10 uM, 30 min; active = over 0.2 and 3.5 SD of the protein, either way, in both replicates (recomputed)
[1] = compound: COC1=CC=C(C=C1)CN2C=CC3=C2C=C(C=C3)C(=O)NO
Summary of the method: (§1)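 Thermal stability values are relative to control samples and come from duplicates. They are expressed as log2 fold changes. For measurement, K562 cells (2×10^6 cells/mL) received 10 μM compound for 30 min, and aliquots were heated for 3 min over 48°C-58°C, pooled, and extracted at 4°C in PBS with 0.5% NP-40. Soluble protein, the supernatant after 21,000xg for 90 min, was quantified by TMTpro 16plex LC-MS/MS with equalised channel sums.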

gefitinib = compound: COc1cc2ncnc(Nc3ccc(F)c(Cl)c3)c2cc1OCCCN1CCOCC1 [gefitinib]
Summary of the method: as §1

crizotinib = compound: C[C@@H](Oc1cc(-c2cnn(C3CCNCC3)c2)cnc1N)c1c(Cl)ccc(F)c1Cl [crizotinib]
Summary of the method: as §1

[2] = compound: C[C@@H]1COCCN1C2=NC(=NC(=C2)C3(CC3)S(=O)(=O)C)C4=C5C=CNC5=CC=C4
Summary of the method: as §1

doramapimod = compound: Cc1ccc(-n2nc(C(C)(C)C)cc2NC(=O)Nc2ccc(OCCN3CCOCC3)c3ccccc23)cc1 [doramapimod]
Summary of the method: as §1

zotarolimus = compound: CO[C@H]1C[C@@H]2CC[C@@H](C)[C@@](O)(O2)C(=O)C(=O)N2CCCC[C@H]2C(=O)O[C@H]([C@H](C)C[C@@H]2CC[C@H](n3cnnn3)[C@H](OC)C2)CC(=O)[C@H](C)/C=C(\C)[C@@H](O)[C@@H](OC)C(=O)[C@H](C)C[C@H](C)/C=C/C=C/C=C/1C [zotarolimus]
Summary of the method: as §1

idasanutlin = compound: COc1cc(C(=O)O)ccc1NC(=O)[C@@H]1N[C@@H](CC(C)(C)C)[C@](C#N)(c2ccc(Cl)cc2F)[C@H]1c1cccc(Cl)c1F [idasanutlin]
Summary of the method: as §1

alisertib = compound: COc1cc(Nc2ncc3c(n2)-c2ccc(Cl)cc2C(c2c(F)cccc2OC)=NC3)ccc1C(=O)O [alisertib]
Summary of the method: as §1

[3] = compound: COc1cc2nc(-c3cc(F)ccc3O)nc(N[C@@H]3CNC[C@H]3C(C)(C)O)c2cc1OC
Summary of the method: as §1

[4] = compound: COc1cccc2cc(-c3nc([C@H]4CC[C@H](C(=O)O)CC4)n4ncnc(N)c34)[nH]c12
Summary of the method: as §1

lapatinib = compound: CS(=O)(=O)CCNCc1ccc(-c2ccc3ncnc(Nc4ccc(OCc5cccc(F)c5)c(Cl)c4)c3c2)o1 [lapatinib]
Summary of the method: as §1

pictilisib = compound: CS(=O)(=O)N1CCN(Cc2cc3nc(-c4cccc5[nH]ncc45)nc(N4CCOCC4)c3s2)CC1 [pictilisib]
Summary of the method: as §1

[5] = compound: C[C@H](C1=CC=C(C=C1)C(=O)NC2=C3C=CNC3=NC=C2)N
Summary of the method: as §1

gandotinib = compound: Cc1cc(Nc2cc(CN3CCOCC3)c3nc(C)c(Cc4ccc(Cl)cc4F)n3n2)n[nH]1 [gandotinib]
Summary of the method: as §1

tozasertib = compound: Cc1cc(Nc2cc(N3CCN(C)CC3)nc(Sc3ccc(NC(=O)C4CC4)cc3)n2)n[nH]1 [tozasertib]
Summary of the method: as §1

ispinesib = compound: Cc1ccc(C(=O)N(CCCN)[C@@H](c2nc3cc(Cl)ccc3c(=O)n2Cc2ccccc2)C(C)C)cc1 [ispinesib]
Summary of the method: as §1

filanesib = compound: CON(C)C(=O)N1N=C(c2cc(F)ccc2F)S[C@@]1(CCCN)c1ccccc1 [filanesib]
Summary of the method: as §1

[6] = compound: CS(=O)(=O)c1ccc(-c2cnc(N)c(C(=O)Nc3ccccc3)n2)cc1
Summary of the method: as §1

duvelisib = compound: C[C@H](Nc1ncnc2nc[nH]c12)c1cc2cccc(Cl)c2c(=O)n1-c1ccccc1 [duvelisib]
Summary of the method: as §1

[7] = compound: Cc1cc(SCc2sc(-c3ccc(C(F)(F)F)cc3)nc2C)ccc1OCC(=O)O
Summary of the method: as §1

UniProt Q9NRX5, sequence (Q9NRX5 whole entry, looked up): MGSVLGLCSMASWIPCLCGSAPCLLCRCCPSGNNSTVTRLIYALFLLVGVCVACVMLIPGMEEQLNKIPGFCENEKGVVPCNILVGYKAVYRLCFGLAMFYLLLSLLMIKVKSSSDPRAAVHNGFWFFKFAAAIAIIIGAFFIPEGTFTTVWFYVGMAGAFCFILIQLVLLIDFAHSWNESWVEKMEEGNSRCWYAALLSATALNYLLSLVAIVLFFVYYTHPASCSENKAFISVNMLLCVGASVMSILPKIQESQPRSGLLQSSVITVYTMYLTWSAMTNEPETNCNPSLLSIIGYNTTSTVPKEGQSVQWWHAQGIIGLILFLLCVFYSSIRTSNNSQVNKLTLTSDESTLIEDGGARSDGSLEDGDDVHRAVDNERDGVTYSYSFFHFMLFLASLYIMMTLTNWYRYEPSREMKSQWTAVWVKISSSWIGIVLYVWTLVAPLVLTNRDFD
UniProt A6NEQ0, sequence (A6NEQ0 whole entry, looked up): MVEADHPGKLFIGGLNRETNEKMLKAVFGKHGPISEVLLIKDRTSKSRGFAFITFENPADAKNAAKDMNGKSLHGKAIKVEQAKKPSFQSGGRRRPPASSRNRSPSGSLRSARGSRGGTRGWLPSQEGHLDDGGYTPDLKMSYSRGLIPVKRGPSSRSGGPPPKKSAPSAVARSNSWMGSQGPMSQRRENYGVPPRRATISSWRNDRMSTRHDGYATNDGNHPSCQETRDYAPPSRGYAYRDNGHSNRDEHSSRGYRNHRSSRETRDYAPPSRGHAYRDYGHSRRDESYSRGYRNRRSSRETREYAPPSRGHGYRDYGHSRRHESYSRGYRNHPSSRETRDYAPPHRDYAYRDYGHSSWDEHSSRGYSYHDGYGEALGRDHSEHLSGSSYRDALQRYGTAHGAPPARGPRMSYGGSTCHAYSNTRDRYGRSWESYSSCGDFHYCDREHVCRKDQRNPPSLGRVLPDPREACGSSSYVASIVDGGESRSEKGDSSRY
UniProt Q96GF1, sequence (Q96GF1 whole entry, looked up): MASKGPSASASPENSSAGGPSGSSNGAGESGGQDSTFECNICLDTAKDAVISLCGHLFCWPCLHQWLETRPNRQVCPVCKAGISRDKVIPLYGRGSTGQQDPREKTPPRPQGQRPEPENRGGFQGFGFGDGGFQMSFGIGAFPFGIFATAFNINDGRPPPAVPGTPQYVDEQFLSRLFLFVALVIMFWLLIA
UniProt Q9Y3L5, sequence (Q9Y3L5 whole entry, looked up): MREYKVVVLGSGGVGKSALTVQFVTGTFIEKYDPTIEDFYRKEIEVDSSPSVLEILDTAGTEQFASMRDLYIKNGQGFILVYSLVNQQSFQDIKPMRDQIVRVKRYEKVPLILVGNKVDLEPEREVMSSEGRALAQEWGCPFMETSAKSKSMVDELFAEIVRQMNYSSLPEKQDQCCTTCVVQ
UniProt Q5PRF9, sequence (Q5PRF9 whole entry, looked up): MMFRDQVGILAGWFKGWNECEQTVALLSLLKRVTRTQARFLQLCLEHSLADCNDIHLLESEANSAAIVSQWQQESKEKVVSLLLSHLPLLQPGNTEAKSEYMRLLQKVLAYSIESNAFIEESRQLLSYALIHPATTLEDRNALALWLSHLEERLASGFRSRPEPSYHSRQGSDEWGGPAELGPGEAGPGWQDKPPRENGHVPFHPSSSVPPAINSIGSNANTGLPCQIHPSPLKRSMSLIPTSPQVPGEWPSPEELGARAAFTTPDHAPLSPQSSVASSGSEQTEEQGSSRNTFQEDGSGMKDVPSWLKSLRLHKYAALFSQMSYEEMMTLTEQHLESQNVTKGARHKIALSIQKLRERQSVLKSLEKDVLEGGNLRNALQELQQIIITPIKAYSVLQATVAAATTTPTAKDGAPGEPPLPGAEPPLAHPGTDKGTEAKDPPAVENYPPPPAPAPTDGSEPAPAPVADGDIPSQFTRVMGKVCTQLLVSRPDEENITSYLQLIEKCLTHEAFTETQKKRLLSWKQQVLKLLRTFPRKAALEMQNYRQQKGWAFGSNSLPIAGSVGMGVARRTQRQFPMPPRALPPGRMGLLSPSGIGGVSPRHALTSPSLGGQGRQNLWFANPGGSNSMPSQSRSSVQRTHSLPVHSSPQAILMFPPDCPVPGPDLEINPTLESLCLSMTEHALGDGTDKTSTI
UniProt Q96LZ7, sequence (Q96LZ7 whole entry, looked up): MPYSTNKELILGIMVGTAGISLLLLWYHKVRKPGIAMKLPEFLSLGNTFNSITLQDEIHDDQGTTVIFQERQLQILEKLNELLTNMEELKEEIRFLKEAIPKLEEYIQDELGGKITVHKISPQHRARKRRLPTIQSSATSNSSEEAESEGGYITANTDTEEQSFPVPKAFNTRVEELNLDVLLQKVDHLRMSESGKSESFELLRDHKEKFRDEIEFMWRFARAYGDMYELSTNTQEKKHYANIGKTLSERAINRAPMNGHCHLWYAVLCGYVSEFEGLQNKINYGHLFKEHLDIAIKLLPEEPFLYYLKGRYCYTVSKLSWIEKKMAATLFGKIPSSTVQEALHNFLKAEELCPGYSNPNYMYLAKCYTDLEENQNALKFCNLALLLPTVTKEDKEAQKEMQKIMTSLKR
UniProt O00560, sequence (O00560 whole entry, looked up): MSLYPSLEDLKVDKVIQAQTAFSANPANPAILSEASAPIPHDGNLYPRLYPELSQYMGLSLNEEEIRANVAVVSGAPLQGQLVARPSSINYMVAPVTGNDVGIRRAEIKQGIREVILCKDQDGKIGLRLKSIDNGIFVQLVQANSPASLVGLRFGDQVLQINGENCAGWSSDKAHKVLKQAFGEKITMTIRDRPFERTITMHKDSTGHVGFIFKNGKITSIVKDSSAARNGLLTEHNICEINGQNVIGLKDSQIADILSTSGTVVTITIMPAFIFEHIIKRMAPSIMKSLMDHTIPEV
UniProt Q8IZE3, sequence (Q8IZE3 whole entry, looked up): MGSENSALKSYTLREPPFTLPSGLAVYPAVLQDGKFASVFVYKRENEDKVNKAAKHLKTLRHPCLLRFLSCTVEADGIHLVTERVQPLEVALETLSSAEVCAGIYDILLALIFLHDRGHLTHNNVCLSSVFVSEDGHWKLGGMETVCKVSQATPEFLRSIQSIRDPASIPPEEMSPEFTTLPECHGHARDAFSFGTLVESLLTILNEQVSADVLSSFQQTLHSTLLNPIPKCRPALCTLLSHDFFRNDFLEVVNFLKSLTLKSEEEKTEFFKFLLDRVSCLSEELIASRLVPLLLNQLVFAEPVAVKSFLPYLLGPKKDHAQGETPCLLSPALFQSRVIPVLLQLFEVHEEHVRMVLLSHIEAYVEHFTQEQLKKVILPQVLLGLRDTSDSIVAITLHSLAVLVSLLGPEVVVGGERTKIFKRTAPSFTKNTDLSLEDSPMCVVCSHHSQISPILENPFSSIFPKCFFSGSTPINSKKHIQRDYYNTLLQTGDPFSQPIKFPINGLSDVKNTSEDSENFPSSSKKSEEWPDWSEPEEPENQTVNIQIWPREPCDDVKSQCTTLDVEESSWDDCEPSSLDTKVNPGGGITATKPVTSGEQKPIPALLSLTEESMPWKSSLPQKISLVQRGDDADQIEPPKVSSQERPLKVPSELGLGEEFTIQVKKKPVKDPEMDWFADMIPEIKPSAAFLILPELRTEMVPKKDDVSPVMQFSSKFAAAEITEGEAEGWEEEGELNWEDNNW
UniProt O75582, sequence (O75582 whole entry, looked up): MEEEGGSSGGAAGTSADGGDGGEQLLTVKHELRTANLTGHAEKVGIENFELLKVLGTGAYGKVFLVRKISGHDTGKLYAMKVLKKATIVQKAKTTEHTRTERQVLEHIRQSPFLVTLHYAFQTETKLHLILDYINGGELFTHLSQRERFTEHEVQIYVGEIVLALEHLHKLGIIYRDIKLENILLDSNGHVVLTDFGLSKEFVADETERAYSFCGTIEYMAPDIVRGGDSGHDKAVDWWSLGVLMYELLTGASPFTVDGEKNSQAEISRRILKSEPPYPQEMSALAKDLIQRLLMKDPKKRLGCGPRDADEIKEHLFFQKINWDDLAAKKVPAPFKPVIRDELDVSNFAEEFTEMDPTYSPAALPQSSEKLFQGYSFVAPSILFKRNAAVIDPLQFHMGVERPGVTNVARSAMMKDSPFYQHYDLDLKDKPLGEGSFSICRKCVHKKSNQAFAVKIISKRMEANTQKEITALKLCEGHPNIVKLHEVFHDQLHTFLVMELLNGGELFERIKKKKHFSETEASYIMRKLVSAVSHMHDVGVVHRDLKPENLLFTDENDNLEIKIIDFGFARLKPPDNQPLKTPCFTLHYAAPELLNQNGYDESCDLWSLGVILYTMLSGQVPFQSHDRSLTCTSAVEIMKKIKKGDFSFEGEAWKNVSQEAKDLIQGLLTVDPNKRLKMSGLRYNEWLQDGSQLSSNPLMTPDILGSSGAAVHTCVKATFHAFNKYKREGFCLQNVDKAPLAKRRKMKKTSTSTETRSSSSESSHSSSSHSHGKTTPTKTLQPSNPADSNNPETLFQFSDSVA
UniProt P43003, sequence (P43003 whole entry, looked up): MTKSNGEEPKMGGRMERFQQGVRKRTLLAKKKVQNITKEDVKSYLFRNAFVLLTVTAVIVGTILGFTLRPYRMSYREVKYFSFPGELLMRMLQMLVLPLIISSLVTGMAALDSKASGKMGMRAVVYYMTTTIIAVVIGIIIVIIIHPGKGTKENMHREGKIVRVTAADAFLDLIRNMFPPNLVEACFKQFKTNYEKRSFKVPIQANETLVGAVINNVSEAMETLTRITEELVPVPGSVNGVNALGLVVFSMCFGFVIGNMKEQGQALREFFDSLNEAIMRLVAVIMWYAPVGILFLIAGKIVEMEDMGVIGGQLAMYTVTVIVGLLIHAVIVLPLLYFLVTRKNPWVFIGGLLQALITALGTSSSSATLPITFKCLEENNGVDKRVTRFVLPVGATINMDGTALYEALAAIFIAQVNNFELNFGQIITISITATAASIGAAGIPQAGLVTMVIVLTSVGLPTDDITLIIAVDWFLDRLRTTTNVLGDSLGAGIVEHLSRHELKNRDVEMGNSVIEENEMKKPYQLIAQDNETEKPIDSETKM
UniProt P60903, sequence (P60903 whole entry, looked up): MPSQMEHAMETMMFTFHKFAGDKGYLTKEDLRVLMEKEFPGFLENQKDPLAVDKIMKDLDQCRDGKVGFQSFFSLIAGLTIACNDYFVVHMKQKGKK

Row | Target | log2 fold change [1] | log2 fold change (gefitinib) | log2 fold change (crizotinib) | log2 fold change [2] | log2 fold change (doramapimod) | log2 fold change (zotarolimus) | log2 fold change (idasanutlin) | log2 fold change (alisertib) | log2 fold change [3] | log2 fold change [4] | log2 fold change (lapatinib) | log2 fold change (pictilisib) | log2 fold change [5] | log2 fold change (gandotinib) | log2 fold change (tozasertib) | log2 fold change (ispinesib) | log2 fold change (filanesib) | log2 fold change [6] | log2 fold change (duvelisib) | log2 fold change [7]
1 | SAFB2 (UniProt K7EQU4) | 0.115 | -0.126 | -0.244 | 0.275 | -0.04 | – | – | – | – | – | – | – | – | – | – | – | – | – | – | –
2 | RNF185 (UniProt Q96GF1) | – | 0.007 | – | – | – | 0.117 | -0.143 | -0.145 | -0.175 | -0.016 | -0.111 | 0.076 | -0.036 | 0.104 | -0.112 | -0.024 | – | – | – | –
3 | SCLT1 (UniProt Q96NL6) | 0.433 (active) | -0.022 | 0.003 | – | 0.055 | 0.079 | – | -0.205 | – | 0.046 | – | 0.185 | -0.081 | 0.149 | -0.144 | – | -0.063 | 0.148 | 0.038 | -0.028
4 | SDC3 (UniProt O75056) | – | 0.115 | – | 0.057 | – | -0.045 | 0.166 | – | – | – | – | -0.674 | 0.151 | -0.193 | -0.131 | – | 0.081 | -0.047 | 0.11 | -0.19
5 | SERINC1 (UniProt Q9NRX5) | 0.073 | -0.266 | -0.197 | 0.037 | 0.068 | – | 0.233 | 0.073 | -0.208 | -0.167 | -0.227 | – | – | – | 0.125 | -0.048 | -0.146 | 0.075 | 0.03 | -0.016
6 | SEPTIN5 (UniProt G3XAH0) | – | -0.057 | – | 0.087 | – | 0.045 | 0.027 | 0.003 | 0.011 | 0.036 | 0.094 | 0.051 | -0.089 | -0.153 | -0.028 | -0.017 | -0.044 | -0.042 | -0.032 | -0.036
7 | RPS19 (UniProt M0R2L9) | – | 0.375 | – | – | – | – | -0.034 | -0.463 | -0.158 | -0.331 | -0.341 | – | – | – | -0.034 | – | – | – | – | –
8 | RMDN2 isoform 2 (UniProt Q96LZ7) | 0.008 | -0.418 | 0 | – | 0.145 | – | – | 0.389 | – | 0.191 | – | – | – | – | – | -0.112 | – | – | – | –
9 | SDCBP isoform 2 (UniProt O00560) | – | -0.054 | – | -0.108 | – | – | – | -0.236 | 0.045 | 0.034 | -0.04 | 0.228 | – | 0.058 | 0.045 | -0.185 | -0.08 | 0.093 | 0.019 | 0.069
10 | SCAMP2 (UniProt O15127) | – | 0.036 | – | -0.213 | – | 0.171 | -0.1 | -0.087 | -0.035 | 0.042 | 0.009 | 0.199 | -0.544 (active) | 0.034 | 0.044 | -0.073 | 0.036 | 0.019 | 0.009 | -0.065
11 | RNF26 (UniProt Q9BY78) | – | – | – | – | – | – | – | – | – | – | – | 0.065 | – | 0.008 | – | -0.829 | – | – | – | –
12 | SLC1A3 (UniProt P43003) | – | -0.023 | – | 0.167 | – | -0.097 | 0 | 0.017 | 0.118 | 0.012 | -0.03 | 0.02 | -0.039 | -0.042 | -0.194 | 0.126 | – | – | -0.084 | 0.201
13 | RPS6KA5 (UniProt O75582) | -0.276 | – | -0.393 | 0.045 | -0.016 | – | – | -0.076 | -0.185 | 0.131 | 0.057 | – | – | – | – | 0.018 | – | – | – | –
14 | RBMY1E (UniProt A6NEQ0) | 0.078 | -0.07 | -0.122 | – | -0.007 | 0.083 | – | -0.035 | -0.476 (active) | 0.126 | 0.044 | 0.015 | -0.12 | -0.137 | 0.113 | -0.148 | – | – | – | –
15 | S100A10 (UniProt P60903) | – | 0.305 | – | – | – | -0.045 | 0.165 | – | 0.093 | – | 0.01 | -0.056 | 0.063 | 0.131 | 0.057 | – | -0.143 | -0.004 | – | –
16 | SH3PXD2B (UniProt A1X283) | – | 0.149 | – | 0.246 | – | -0.003 | -0.174 | -0.02 | – | -0.037 | – | 0.162 | 0.055 | 0.077 | -0.1 | – | -0.06 | 0.002 | – | –
17 | RBM26 isoform 3 (UniProt Q5T8P6) | – | – | – | – | – | – | 0.167 | – | – | – | – | – | – | – | – | – | 0.004 | 0.066 | – | –
18 | SAMD4B (UniProt Q5PRF9) | 0.075 | 0.146 | -0.527 (active) | -0.036 | 0.073 | 0.072 | – | – | 0.14 | – | -0.036 | -0.044 | 0.009 | -0.135 | -0.154 | -0.082 | 0.139 | -0.102 | -0.067 | 0.029
19 | SCYL3 isoform 2 (UniProt Q8IZE3) | 0.017 | 0.063 | -0.118 | -0.106 | -0.01 | 0.008 | -0.117 | 0.063 | 0.039 | 0.032 | -0.084 | 0.018 | -0.044 | -0.069 | -0.113 | -0.041 | – | – | 0.129 | -0.024
20 | SEMG2 (UniProt Q02383) | – | -0.008 | – | 0.096 | – | -0.021 | -0.135 | 0.005 | – | 0.063 | – | -0.021 | -0.021 | -0.032 | -0.043 | – | -0.002 | -0.058 | – | –
21 | RNF220 isoform 3 (UniProt Q5VTB9) | – | – | – | – | – | – | 0.073 | – | -0.153 | – | 0.261 | – | – | – | – | – | – | – | – | –
22 | RBM48 isoform 2 (UniProt Q5RL73) | -0.046 | -0.024 | 0.25 | -0.069 | 0.041 | -0.076 | 0.04 | – | -0.046 | – | 0.011 | -0.083 | -0.06 | 0.152 | -0.245 | 0.072 | -0.049 | 0.081 | – | –
23 | RPS3A (UniProt D6R9B6) | – | – | – | – | – | – | 0.079 | – | – | – | – | – | – | – | -0.134 | – | 0.228 | -0.014 | -0.015 | 0.069
24 | RAP2C (UniProt Q9Y3L5) | – | -0.01 | – | 0.007 | – | -0.031 | 0.008 | -0.073 | 0.016 | 0.031 | 0.1 | -0.799 (active) | -0.144 | -0.742 (active) | -0.039 | 0.009 | -0.011 | -0.046 | 0.06 | -0.108
